From PubChem BioAssay
This is a sample that favours compounds with a hit; in the whole collection about 4.8% have one here.
DAX1 inh-1 = DAX1 (NR0B1) inhibition, primary screen | 370,000 tested, 1.1% active | HEK293T StAR-luciferase reporter, SF-1/DAX-1 repression relief | inhibition, % at 6.8 µM | AID 652010;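 active = inhibition above the mean over all tested compounds plus 3 SD, cut at about 3.6% in these data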;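 also: 0% = DAX-1 cells with DMSO and 100% = cells lacking DAX-1 with DMSO; higher inhibition means more luminescence from relief of DAX-1 repression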
hgDAF12 agonist = activates the H. glycines DAF-12 receptor ligand-binding domain | HEK293 GAL4-hgDAF12 UAS-luciferase reporter, agonist luminescence; normalized to butyrate control | 370,000 tested, 1.8% active | activation, % at 6.8 µM;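 active = activation above a cutoff set at the mean of all screened compounds plus 3 SD, cut at about 10% in these data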;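 also: 0% = DMSO wells and 100% = sodium butyrate wells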
ssDAF12 agonist = S. stercoralis DAF-12 activation, primary screen; HEK293 ssDAF-12/GRIP1 lit1-tk-luc reporter, luminescence; % of 3 µM dafachronic acid response; activation, % at 6.8 µM; 370,000 tested, 1% active;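 active = activation above the mean over all tested compounds plus 3 SD, cut at about 0.9% in these data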;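 also: 0% = DMSO-only wells and 100% = 3 µM delta7-dafachronic acid wells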
hcDAF-12 act = activates DAF-12 receptor from parasite H. contortus; HEK293 hcDAF-12 lit1-tk-luc reporter, luminescence; 0% DMSO, 100% Δ7-dafachronic acid; activation, % at 6.8 µM; 370,000 tested, 1.4% active; AID 652067;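 active = activation above the mean of all tested compounds plus 3 SD, cut at about 5.5% in these data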;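 also: 100% = response to 3 µM Δ7-dafachronic acid high control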
DAX1 inh-2 = NR0B1 (DAX1) inhibition; HEK293 Gal4-DAX1 luciferase reporter, luminescence; inhibition, % at 6.75 µM; 340,000 tested, 0.99% active;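 active = inhibition above the mean over all tested compounds plus 3 SD, cut at about 4.2% in these data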;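 also: 0% = DAX1-transfected cells with DMSO and 100% = empty-vector control cells with DMSO; inhibition shows as a rise in luminescence from relieved DAX1 repression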
NR1D1 modulator = Rev-erb alpha (human) modulation; 370,000 tested, 0.79% active; Rev-erbα–FITC-DNA binding, fluorescence polarization, 90 min; AID 1259318; P20393; activity, % at 10 µM;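 active = activity above about 14%, limit read from the data; passing the limit was not always enough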;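 also: 0% = DMSO wells with 35 nM protein and 100% = DMSO wells with 750 nM protein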
hgDAF12 conf = confirmation of H. glycines DAF-12 agonists; activation, % at 6.8 µM; 3,300 tested, 80% active; HEK293 GAL4-hgDAF12 luciferase reporter, agonist mode; percent of butyrate response; shares compounds with hgDAF12 agonist;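 active = mean activation over triplicate wells above the hit cutoff derived from the earlier primary screen, cut at about 11% in these data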;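 also: 0% = DMSO low control and 100% = 2 mM sodium butyrate high control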
LXR ag 2 = counter-screen for DAF-12 agonists: agonists of human LXR-beta. shares compounds with hgDAF12 agonist. HEK293 Gal4-LXR luciferase reporter, 24 h. activation, % at 6.8 µM. 3,300 tested, under 10 active. AID 743051;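 active = mean activation of the triplicate above a set limit carried over from the primary screen, none filed active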
Target sequence (P55055 whole entry, looked up, the tested form may be a part): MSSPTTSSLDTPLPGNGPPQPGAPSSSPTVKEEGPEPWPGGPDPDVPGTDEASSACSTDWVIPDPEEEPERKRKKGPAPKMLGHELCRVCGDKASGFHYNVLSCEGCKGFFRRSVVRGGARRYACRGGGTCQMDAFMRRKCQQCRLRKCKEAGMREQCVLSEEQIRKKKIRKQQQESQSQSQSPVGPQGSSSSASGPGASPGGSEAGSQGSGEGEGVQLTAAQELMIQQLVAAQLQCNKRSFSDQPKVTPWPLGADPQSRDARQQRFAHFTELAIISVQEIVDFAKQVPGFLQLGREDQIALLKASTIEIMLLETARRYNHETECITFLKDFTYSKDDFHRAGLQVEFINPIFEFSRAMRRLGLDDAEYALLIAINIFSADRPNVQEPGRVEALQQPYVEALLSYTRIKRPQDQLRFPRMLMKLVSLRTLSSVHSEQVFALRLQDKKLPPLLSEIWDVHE
An asterisk follows results filed as active; nt = not tested or not shown.

SMILES	DAX1 inh-1	hgDAF12 agonist	ssDAF12 agonist	hcDAF-12 act	DAX1 inh-2	NR1D1 modulator	hgDAF12 conf	LXR ag 2
C[C@H]1CCCCO[C@@H](CN(C)S(=O)(=O)c2ccc(Cl)cc2)[C@@H](C)CN([C@@H](C)CO)C(=O)c2cc(NS(=O)(=O)c3ccccc3)ccc2O1	-1	-2	-1	-1	2	1	nt	nt
CCC(=O)Nc1cccc(-c2ccc(N3CCN(C)CC3)nn2)c1	nt	nt	nt	nt	1	nt	nt	nt
Cc1ccc(NC(=O)c2ccccc2)cc1	2	14*	1	3	2	-4	17*	1
CC(C)CN(/C=N/c1sc2c(c1C#N)CCCCC2)CC(C)C	0	1	-1	-2	-1	2	nt	nt
CC1CCc2c(C(=O)Nc3ccccn3)csc2C1 (stereo not drawn)	3	17*	0	3	3	0	12*	1
Cc1cccc(C(=O)Nc2sc3c(c2C#N)CCCCC3)c1	2	15*	0	3	3	0	17*	1
COc1ccc(/C=C2\CC3(OC(=O)c4ccccc4)CCCN2C3)cc1 (stereo not drawn)	-1	-1	-2	-3	nt	0	nt	nt
O=C(CN1CCN(Cc2ccccc2Cl)CC1)N/N=C\c1ccccc1F	0	3	-2	2	nt	0	nt	nt
CN(C)c1ccc(/C=C2\CCCCC2=O)cc1	4	18*	0	5	4	8	14*	1
CCOC(=O)c1c(C)nc2c(C)cccn12	1	-2	-1	-1	0	8	nt	nt
CC(Sc1nnc(NCc2ccccc2)s1)C(=O)Nc1ccc2c(c1)C(=O)c1ccccc1C2=O (stereo not drawn)	1	15*	-1	1	-1	-5	9	0
O=C(COC(=O)c1ccccc1F)NC1CCCC1	0	0	-1	-1	0	1	nt	nt
COc1ccccc1Cc1c(-c2cccc(Cl)c2)nc2ccc(C)cn12	3	15*	0	2	nt	6	5	0
CCOC(=O)c1c(C)[nH]c(C(=O)CSc2ccccc2)c1C	4	18*	1	5.6*	0	2	14*	1
O=C(CN1C(=O)NC2(CCCC2)C1=O)NCCN1C(=O)S/C(=C\c2ccccc2F)C1=O	1	2	0	1	0	-9	nt	nt
CCOC(=O)C/C(C)=N/NC(=O)c1cccs1	nt	nt	nt	nt	2	-1	nt	nt
Clc1cccc(CNc2ccn3nc(-c4cccc(Cl)c4)cc3n2)c1	1	13*	0	3	nt	7	9	0
Cc1ccc(C2=N/C(=C\N3CCCCC3)C(=O)O2)cc1	2	14*	0	6.4*	3	-17	9	1
Nc1ccn([C@@H]2O[C@H](C(=O)N[C@H](Cc3ccccc3)C(=O)NCC(F)(F)F)[C@@H](O)[C@H]2O)c(=O)n1	0	0	-1	-1	nt	-6	nt	nt
O=C(COc1ccccc1Cl)Nc1ccc2c(c1)OCO2	2	13*	1	6.0*	1	0	12*	1
Cc1ccc(NC(=O)COC(=O)c2cccnc2)cc1	0	-1	-2	0	0	-2	nt	nt
Cc1cc2c(c(=O)o1)[C@@]1(C(=O)N(C)c3ccccc31)C1=C(CC(C)(C)CC1=O)O2	-1	0	-1	-4	nt	-4	nt	nt
CCOc1ccc(-c2nnc(-c3ccccc3)o2)cc1	3	14*	1	6.0*	1	-5	12*	1
COC(=O)c1ccc(C23CC4(C2)[C@H](CN(Cc2cccnc2)[C@@H]4c2ccccc2)C3c2ccccc2)cc1 (stereo partly drawn)	-1	0	-1	-1	2	6	nt	nt
Cc1ccc(/C=N/NC(=O)c2ccoc2C)s1	3	15*	0	2	1	0	10	1
SMILES	DAX1 inh-1	hgDAF12 agonist	ssDAF12 agonist	hcDAF-12 act	DAX1 inh-2	NR1D1 modulator	hgDAF12 conf	LXR ag 2
COc1cccc(NC(=O)Nc2ccc3nsnc3c2)c1	2	14*	0	1	2	3	11*	1
C#CCNC(=O)C[C@H]1C[C@@]2(C(=O)OC)C(=C[C@H](C(C)C)O[C@@H]2C2CC2)N(Cc2ccccc2)C1=O	0	0	-1	-1	nt	-3	nt	nt
CC(C)n1c2ccccc2c2cc([N+](=O)[O-])ccc21	0	-1	-2	-2	2	13	nt	nt
CC1(C)CC(=O)c2cc(N=C/C(C(=O)c3ccccc3)=C(\O)c3ccccc3)c(=O)oc2C1	1	14*	0	1	5.1*	-3	7	0
CN(CC(=O)Nc1ccccc1Cl)C(=O)CSc1nc2ccccc2s1	1	2	-1	1	0	-3	nt	nt
Cc1ccc(NC(=O)c2ccc(Cl)c(N3C(=O)C=CC3=O)c2)cc1	3.8*	14*	1	3	3	4	0	0
COc1ccc(-c2cc(-c3ccccc3)c(C#N)c(SCC(=O)O)n2)cc1	0	-2	-1	-1	1	2	nt	nt
Cc1ccc(-c2nc3ccc(C)cn3c2Cc2cccc(F)c2)cc1	3.6*	15*	0	3	nt	4	5	0
O=C(O)C(CO)N=Cc1c(O)c2ccccc2oc1=O (stereo not drawn)	0	-1	-1	-1	1	-1	nt	nt
N#CN1CCC(NS(=O)(=O)c2cccc(C(F)(F)F)c2)CC1	nt	0	-1	-1	nt	6	nt	nt
O=C(c1ccc(Cl)s1)N1CCc2ccccc21	2	15*	1.5*	6.4*	3	-2	18*	0
c1ccc(-c2cn3nc(-c4ccccc4)cnc3n2)cc1	3	17*	-1	2	4	3	8	0
CCOC(=O)c1nn(-c2ccc(C)cc2)c(=O)cc1OCC(=O)Nc1cc(C)ccc1OC	3	2	-1	1	1	2	nt	nt
CC(C)(C)Cc1c(-c2ccc(F)cc2)nc2ccc(Br)cn12	1	9	-1	-2	2	-1	nt	nt
COc1ccc(C(=S)Nc2ccc(N(C)C)cc2)cc1	4.0*	15*	1	6	1	-1	15*	1
CCCc1ccc(-c2cc(NC(=O)CSc3nnc(N)s3)n(-c3ccccc3)n2)cc1	4.1*	14*	0	5	1	-2	19*	1
Cc1ccc(-c2nn(-c3ccccc3)cc2C=O)o1	4	13*	0	3	1	0	10	0
Cc1cccc(NC(=O)c2sc3nc(N)c(C#N)cc3c2N)c1	3	21*	0	0	0	0	9	1
Cc1cc(C(=O)CSc2nncn2C)c(C)n1-c1ccccc1	3	16*	0	4	0	0	16*	1
